# Data as given in paper PMC7862700, “An all-to-all approach to the identification of sequence-specific readers for epigenetic DNA modifications on cytosine”.
# Key:
# Experiment in all cases: DAPPL (digital affinity profiling via proximity ligation, sequencing); 10 mM Tris-HCl pH 7.5, 50 mM NaCl, 1 mM DTT, 4% glycerol, room temperature, 30 min; GST-TFs on glutathione beads, 16-mer random dsDNA library, 0.1% formaldehyde crosslink after washing; high values mean tight binding
# FLI1 = biological target: T1, FLI1 (Homo sapiens, UniProt Q01543 1-452); conditions: protein: recombinant; tags: N-terminal GST; dsDNA, one strand shown
# T1 sequence: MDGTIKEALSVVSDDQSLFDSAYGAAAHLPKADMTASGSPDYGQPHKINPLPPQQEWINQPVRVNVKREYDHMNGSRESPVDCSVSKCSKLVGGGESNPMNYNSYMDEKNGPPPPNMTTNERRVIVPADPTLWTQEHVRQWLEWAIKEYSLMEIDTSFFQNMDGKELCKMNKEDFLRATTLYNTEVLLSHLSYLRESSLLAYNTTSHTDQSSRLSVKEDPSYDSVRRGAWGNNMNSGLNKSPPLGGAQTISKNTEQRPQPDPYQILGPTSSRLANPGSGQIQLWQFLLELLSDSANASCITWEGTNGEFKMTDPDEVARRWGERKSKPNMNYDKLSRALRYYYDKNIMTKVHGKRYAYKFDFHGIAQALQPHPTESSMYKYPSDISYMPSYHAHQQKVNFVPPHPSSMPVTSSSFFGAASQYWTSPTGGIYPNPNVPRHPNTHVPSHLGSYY
# How it was run: (§1)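 A tag-only sample was pooled with DNA-barcoded human transcription factors that had been expressed in yeast as GST fusions and captured on glutathione beads. The pools were incubated for 30 min at room temperature with 200 nmole of a random double-stranded 16-mer DNA library in Tris/NaCl/DTT/glycerol buffer, then washed, crosslinked with 0.1% formaldehyde, proximity-ligated (BsaI/T4 ligase, 1 h, 37 °C), PCR-amplified and sequenced on an Illumina NextSeq500. Binding signal is each hexamer's read frequency for a factor divided by its frequency for the tag-only sample.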
# ELK1 = biological target: T2, ELK1 (Homo sapiens, UniProt P19419 1-428); conditions: protein: recombinant; tags: N-terminal GST; dsDNA, one strand shown
# T2 sequence: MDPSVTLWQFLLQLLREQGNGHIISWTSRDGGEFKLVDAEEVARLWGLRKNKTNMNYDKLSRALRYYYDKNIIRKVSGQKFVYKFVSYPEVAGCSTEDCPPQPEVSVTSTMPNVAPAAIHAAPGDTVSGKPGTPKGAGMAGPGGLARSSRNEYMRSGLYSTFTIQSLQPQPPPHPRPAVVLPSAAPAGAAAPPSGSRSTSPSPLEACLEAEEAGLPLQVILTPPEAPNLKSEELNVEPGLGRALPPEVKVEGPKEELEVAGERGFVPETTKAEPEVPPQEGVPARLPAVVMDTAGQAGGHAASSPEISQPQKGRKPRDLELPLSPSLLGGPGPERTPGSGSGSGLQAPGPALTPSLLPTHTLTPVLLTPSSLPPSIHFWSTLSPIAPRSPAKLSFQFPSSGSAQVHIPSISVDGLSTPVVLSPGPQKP
# How it was run: as §1
# GABPA = biological target: T3, GABPA (Homo sapiens, UniProt Q06546 1-454); conditions: protein: recombinant; tags: N-terminal GST; dsDNA, one strand shown
# T3 sequence: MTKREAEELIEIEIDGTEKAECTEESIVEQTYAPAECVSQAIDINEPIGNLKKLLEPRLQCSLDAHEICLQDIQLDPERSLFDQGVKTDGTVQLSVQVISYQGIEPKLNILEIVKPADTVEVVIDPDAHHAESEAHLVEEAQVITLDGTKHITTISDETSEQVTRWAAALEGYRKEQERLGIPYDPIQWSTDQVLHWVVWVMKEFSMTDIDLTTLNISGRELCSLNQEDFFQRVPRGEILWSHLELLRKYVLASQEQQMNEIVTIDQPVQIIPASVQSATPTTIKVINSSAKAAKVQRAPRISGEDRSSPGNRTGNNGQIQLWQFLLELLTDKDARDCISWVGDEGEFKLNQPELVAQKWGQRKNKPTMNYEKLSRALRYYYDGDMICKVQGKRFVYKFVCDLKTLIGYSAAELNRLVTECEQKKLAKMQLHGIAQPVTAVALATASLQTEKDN
# How it was run: as §1
# ERG = biological target: T4, ERG (Homo sapiens, UniProt P11308 1-479); conditions: protein: recombinant; tags: N-terminal GST; dsDNA, one strand shown
# T4 sequence: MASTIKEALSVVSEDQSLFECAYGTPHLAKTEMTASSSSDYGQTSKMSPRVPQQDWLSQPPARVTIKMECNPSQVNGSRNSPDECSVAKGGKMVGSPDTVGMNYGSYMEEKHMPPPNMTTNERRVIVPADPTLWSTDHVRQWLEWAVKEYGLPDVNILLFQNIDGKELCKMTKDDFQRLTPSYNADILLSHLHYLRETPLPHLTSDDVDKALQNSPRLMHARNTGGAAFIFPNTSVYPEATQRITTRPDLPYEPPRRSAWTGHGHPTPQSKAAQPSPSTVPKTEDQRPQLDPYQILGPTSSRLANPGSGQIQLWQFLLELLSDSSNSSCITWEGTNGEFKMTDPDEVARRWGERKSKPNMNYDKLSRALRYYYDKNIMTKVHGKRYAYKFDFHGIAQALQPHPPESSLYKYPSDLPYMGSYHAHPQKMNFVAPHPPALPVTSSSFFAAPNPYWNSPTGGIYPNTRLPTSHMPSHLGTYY
# How it was run: as §1
# ELF1 = ELF1 (Homo sapiens, UniProt P32519 1-619); conditions: protein: recombinant; tags: N-terminal GST; dsDNA, one strand shown
# How it was run: as §1
# EHF = biological target: T5, EHF (Homo sapiens, UniProt Q9NZC4 1-300); conditions: protein: recombinant; tags: N-terminal GST; dsDNA, one strand shown
# T5 sequence: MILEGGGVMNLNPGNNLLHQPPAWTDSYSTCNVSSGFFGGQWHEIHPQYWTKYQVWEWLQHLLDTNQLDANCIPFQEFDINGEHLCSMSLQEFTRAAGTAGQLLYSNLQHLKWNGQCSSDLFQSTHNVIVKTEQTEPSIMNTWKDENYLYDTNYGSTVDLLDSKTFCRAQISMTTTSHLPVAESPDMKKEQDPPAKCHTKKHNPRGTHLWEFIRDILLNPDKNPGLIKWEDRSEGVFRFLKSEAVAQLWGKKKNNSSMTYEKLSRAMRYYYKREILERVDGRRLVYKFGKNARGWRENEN
# How it was run: as §1
# SPI1 = SPI1 (Homo sapiens, UniProt P17947 1-270); conditions: protein: recombinant; tags: N-terminal GST; dsDNA, one strand shown
# How it was run: as §1
# SPIB = SPIB (Homo sapiens, UniProt Q01892 1-262); conditions: protein: recombinant; tags: N-terminal GST; dsDNA, one strand shown
# How it was run: as §1
# ELK3 = biological target: T6, ELK3 (Homo sapiens, UniProt P41970 1-407); conditions: protein: recombinant; tags: N-terminal GST; dsDNA, one strand shown
# T6 sequence: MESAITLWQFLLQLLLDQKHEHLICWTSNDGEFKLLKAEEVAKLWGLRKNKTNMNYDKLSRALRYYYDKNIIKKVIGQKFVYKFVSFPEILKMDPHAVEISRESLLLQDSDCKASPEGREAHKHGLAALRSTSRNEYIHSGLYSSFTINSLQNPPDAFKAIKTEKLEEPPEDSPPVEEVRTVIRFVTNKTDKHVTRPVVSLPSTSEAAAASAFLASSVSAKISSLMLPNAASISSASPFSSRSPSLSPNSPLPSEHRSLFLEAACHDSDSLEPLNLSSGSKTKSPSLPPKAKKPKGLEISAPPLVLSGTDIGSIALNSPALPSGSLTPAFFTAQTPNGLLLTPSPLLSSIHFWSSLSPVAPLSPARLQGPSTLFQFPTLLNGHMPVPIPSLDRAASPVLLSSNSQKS
# How it was run: as §1
# FEV = biological target: T7, FEV (Homo sapiens, UniProt Q99581 1-238); conditions: protein: recombinant; tags: N-terminal GST; dsDNA, one strand shown
# T7 sequence: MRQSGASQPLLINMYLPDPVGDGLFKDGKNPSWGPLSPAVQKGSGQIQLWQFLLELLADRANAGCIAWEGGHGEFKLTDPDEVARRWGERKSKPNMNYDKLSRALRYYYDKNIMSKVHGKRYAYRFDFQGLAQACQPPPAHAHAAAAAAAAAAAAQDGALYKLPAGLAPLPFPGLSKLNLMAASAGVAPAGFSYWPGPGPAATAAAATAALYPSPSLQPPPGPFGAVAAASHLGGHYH
# How it was run: as §1
# ETV5 = ETV5 (Homo sapiens, UniProt P41161 1-510); conditions: protein: recombinant; tags: N-terminal GST; dsDNA, one strand shown
# How it was run: as §1
# HSF1 = HSF1 (Homo sapiens, UniProt Q00613 1-529); conditions: protein: recombinant; tags: N-terminal GST; chain copies: 3; dsDNA, one strand shown
# How it was run: as §1
# SPIC = biological target: T8, SPIC (Homo sapiens, UniProt Q8N5J4 1-248); conditions: protein: recombinant; tags: N-terminal GST; dsDNA, one strand shown
# T8 sequence: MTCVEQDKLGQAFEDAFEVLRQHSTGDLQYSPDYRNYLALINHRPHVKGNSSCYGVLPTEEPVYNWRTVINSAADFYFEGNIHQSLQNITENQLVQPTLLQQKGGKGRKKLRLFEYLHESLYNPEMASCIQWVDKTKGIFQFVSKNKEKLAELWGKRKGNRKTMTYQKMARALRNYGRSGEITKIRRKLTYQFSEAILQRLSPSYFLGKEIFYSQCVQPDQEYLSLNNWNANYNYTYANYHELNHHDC
# How it was run: as §1
# ELF4 = ELF4 (Homo sapiens, UniProt Q99607 1-663); conditions: protein: recombinant; tags: N-terminal GST; dsDNA, one strand shown
# How it was run: as §1
# ELK4 = biological target: T9, ELK4 (Homo sapiens, UniProt P28324-2 1-405); conditions: protein: recombinant; tags: N-terminal GST; dsDNA, one strand shown
# T9 sequence: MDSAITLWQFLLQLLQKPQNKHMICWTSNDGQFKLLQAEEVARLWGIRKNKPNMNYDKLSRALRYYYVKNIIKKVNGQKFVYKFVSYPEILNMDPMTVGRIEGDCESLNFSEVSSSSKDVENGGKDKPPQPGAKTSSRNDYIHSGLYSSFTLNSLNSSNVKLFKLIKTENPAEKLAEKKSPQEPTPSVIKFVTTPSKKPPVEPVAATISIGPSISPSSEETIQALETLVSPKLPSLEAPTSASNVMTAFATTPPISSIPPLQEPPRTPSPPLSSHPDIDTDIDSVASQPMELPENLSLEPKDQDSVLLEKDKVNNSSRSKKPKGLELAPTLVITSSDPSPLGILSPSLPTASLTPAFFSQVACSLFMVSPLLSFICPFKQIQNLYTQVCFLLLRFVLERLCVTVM
# How it was run: as §1
# ETV2 = biological target: T10, ETV2 (Homo sapiens, UniProt O00321 1-342); conditions: protein: recombinant; tags: N-terminal GST; dsDNA, one strand shown
# T10 sequence: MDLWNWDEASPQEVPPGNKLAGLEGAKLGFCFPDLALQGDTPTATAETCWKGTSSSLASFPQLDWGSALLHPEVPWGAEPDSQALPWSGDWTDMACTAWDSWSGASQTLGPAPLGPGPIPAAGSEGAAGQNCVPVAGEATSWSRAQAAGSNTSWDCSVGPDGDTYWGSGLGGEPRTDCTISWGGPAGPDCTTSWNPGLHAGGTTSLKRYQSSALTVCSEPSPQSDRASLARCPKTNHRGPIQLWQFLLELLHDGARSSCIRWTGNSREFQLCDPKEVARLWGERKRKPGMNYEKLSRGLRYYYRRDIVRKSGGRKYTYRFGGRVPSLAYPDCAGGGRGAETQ
# How it was run: as §1
# ELF3 = biological target: T11, ELF3 (Homo sapiens, UniProt P78545 1-371); conditions: protein: recombinant; tags: N-terminal GST; dsDNA, one strand shown
# T11 sequence: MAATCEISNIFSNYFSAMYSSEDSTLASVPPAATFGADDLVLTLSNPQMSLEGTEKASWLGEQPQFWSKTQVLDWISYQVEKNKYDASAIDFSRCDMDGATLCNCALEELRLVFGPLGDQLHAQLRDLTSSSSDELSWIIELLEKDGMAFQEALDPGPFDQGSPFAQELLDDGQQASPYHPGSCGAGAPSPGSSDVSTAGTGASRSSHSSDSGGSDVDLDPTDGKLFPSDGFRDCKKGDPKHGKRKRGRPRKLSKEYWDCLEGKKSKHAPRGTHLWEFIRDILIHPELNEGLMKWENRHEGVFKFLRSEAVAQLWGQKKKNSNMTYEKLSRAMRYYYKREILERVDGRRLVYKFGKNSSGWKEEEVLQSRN
# How it was run: as §1
# CRX = CRX (Homo sapiens, UniProt O43186 1-299); conditions: protein: recombinant; tags: N-terminal GST; dsDNA, one strand shown
# How it was run: as §1
# ETV1 = ETV1 (Homo sapiens, UniProt P50549 1-477); conditions: protein: recombinant; tags: N-terminal GST; dsDNA, one strand shown
# How it was run: as §1
# Chain of ETV5 (P41161 whole entry): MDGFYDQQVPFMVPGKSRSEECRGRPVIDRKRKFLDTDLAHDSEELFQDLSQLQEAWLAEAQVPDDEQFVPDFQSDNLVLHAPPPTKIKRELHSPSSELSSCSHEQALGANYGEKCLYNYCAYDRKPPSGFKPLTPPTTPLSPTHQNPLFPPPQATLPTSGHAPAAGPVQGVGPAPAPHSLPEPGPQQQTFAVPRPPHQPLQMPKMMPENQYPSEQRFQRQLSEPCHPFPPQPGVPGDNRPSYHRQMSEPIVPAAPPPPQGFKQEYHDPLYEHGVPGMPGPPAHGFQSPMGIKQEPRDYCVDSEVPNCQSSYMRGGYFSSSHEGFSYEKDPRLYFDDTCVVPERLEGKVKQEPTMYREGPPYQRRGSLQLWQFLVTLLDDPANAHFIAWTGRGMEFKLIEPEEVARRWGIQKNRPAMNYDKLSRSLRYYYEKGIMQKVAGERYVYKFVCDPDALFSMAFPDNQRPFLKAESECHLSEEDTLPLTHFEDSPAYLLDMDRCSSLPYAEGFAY
# Chain of CRX (O43186 whole entry): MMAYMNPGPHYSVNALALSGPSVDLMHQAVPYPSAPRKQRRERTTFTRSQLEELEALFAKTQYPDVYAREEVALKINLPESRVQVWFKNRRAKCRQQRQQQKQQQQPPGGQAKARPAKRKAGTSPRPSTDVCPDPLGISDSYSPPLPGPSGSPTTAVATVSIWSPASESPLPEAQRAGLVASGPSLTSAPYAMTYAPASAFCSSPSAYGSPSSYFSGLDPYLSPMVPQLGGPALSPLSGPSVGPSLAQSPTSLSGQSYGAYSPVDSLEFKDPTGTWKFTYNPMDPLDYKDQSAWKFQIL
# Chain of HSF1 (Q00613 whole entry): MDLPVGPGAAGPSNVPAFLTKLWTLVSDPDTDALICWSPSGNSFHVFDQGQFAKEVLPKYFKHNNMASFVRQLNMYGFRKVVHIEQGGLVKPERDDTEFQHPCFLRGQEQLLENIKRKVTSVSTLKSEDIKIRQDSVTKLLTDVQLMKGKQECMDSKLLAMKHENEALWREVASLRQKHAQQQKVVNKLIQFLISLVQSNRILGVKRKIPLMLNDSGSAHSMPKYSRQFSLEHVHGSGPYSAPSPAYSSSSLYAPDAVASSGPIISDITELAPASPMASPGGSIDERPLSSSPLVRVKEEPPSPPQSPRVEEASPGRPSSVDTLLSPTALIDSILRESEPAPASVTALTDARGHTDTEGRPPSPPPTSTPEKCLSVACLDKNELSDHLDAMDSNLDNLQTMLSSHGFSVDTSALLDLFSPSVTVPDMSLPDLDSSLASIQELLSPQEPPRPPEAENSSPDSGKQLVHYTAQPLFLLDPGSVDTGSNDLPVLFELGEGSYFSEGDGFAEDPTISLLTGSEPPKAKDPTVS
# Chain of SPIB (Q01892 whole entry): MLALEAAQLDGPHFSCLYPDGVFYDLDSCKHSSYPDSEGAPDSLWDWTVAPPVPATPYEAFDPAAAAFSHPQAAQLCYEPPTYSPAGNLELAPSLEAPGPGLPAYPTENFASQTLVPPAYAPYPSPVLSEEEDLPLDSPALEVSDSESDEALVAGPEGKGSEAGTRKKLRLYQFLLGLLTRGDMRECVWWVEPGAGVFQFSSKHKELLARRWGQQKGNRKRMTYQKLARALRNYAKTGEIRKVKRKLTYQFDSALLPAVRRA
# Chain of ELF1 (P32519 whole entry): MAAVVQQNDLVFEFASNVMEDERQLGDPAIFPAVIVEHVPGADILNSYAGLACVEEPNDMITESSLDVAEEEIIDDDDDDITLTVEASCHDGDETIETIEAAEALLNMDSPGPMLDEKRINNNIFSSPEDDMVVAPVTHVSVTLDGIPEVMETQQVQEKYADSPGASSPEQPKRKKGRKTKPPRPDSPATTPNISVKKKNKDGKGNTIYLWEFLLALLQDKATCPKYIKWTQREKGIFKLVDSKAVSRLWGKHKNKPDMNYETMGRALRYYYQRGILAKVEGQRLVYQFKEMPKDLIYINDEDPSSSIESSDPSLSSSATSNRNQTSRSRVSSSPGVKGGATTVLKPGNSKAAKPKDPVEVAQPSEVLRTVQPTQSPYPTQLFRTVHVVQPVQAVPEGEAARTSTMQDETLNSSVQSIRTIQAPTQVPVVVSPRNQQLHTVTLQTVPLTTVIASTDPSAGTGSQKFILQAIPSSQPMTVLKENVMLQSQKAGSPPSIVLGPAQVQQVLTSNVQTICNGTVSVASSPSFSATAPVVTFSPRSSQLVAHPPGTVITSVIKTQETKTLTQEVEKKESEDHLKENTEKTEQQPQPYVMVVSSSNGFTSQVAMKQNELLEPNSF
# Chain of ETV1 (P50549 whole entry): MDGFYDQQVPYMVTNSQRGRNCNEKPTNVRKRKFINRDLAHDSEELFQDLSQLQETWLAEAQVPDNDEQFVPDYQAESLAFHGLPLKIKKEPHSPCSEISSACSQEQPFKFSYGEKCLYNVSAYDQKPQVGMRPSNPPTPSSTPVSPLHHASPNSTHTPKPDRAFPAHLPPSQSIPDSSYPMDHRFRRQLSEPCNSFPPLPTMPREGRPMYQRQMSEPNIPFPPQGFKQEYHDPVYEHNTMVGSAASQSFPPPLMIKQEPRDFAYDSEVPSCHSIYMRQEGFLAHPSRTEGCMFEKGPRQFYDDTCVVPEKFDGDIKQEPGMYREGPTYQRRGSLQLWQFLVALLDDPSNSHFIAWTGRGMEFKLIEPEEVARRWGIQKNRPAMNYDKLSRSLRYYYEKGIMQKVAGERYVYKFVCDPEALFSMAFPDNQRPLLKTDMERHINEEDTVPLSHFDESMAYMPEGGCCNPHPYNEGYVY
# Chain of ELF4 (Q99607 whole entry): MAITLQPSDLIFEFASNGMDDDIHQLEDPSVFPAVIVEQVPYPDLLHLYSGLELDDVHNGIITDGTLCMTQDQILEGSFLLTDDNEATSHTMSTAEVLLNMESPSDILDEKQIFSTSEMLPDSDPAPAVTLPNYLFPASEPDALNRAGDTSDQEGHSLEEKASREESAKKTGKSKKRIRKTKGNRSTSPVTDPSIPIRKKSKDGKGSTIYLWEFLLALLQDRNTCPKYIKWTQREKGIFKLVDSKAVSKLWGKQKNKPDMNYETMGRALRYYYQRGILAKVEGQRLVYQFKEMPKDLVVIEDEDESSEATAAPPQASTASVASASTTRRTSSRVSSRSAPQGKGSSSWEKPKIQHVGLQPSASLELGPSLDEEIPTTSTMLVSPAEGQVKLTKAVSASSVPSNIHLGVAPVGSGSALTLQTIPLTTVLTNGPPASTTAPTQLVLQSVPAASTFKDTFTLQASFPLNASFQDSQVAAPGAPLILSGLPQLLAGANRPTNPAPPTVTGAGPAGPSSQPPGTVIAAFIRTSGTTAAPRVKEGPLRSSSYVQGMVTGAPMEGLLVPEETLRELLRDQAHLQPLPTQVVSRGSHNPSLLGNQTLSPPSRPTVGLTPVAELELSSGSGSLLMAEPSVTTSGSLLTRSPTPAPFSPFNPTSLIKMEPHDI
sequence,measurement,setting,value
ATCTTT,binding signal,FLI1,"1.26 fold enrichment (6-mer frequency, TF over GST control)"
same,binding signal,ELK1,"1.24 fold enrichment (6-mer frequency, TF over GST control)"
same,binding signal,GABPA,"1.22 fold enrichment (6-mer frequency, TF over GST control)"
same,binding signal,ERG,"1.21 fold enrichment (6-mer frequency, TF over GST control)"
same,binding signal,ELF1,"1.19 fold enrichment (6-mer frequency, TF over GST control)"
same,binding signal,EHF,"1.27 fold enrichment (6-mer frequency, TF over GST control)"
same,binding signal,SPI1,"1.21 fold enrichment (6-mer frequency, TF over GST control)"
same,binding signal,SPIB,"1.23 fold enrichment (6-mer frequency, TF over GST control)"
same,binding signal,ELK3,"1.22 fold enrichment (6-mer frequency, TF over GST control)"
same,binding signal,FEV,"1.19 fold enrichment (6-mer frequency, TF over GST control)"
same,binding signal,ETV5,"1.16 fold enrichment (6-mer frequency, TF over GST control)"
same,binding signal,HSF1,"1.58 fold enrichment (6-mer frequency, TF over GST control)"
same,binding signal,SPIC,"1.35 fold enrichment (6-mer frequency, TF over GST control)"
same,binding signal,ELF4,"1.22 fold enrichment (6-mer frequency, TF over GST control)"
same,binding signal,ELK4,"1.29 fold enrichment (6-mer frequency, TF over GST control)"
same,binding signal,ETV2,"1.15 fold enrichment (6-mer frequency, TF over GST control)"
same,binding signal,ELF3,"1.17 fold enrichment (6-mer frequency, TF over GST control)"
same,binding signal,CRX,"1.76 fold enrichment (6-mer frequency, TF over GST control)"
same,binding signal,ETV1,"1.24 fold enrichment (6-mer frequency, TF over GST control)"
